{"source": "paper PMC4336329", "about": "(PLoS ONE, 2015)", "note": "About 14,000 (4.5%) of roughly 310,000 compounds showed an effect of 50% or more. The effect is printed as a negative number. This is one part of a sample in which strong results are shown more often than they occur.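 Further: peak tail current of the secondary pulse compared with the same well before compound.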", "data": [{"molecular_target": "human ether-à-go-go-related gene (hERG) potassium channel (human, UniProt Q12809)", "sequence (Q12809 whole entry, looked up)": "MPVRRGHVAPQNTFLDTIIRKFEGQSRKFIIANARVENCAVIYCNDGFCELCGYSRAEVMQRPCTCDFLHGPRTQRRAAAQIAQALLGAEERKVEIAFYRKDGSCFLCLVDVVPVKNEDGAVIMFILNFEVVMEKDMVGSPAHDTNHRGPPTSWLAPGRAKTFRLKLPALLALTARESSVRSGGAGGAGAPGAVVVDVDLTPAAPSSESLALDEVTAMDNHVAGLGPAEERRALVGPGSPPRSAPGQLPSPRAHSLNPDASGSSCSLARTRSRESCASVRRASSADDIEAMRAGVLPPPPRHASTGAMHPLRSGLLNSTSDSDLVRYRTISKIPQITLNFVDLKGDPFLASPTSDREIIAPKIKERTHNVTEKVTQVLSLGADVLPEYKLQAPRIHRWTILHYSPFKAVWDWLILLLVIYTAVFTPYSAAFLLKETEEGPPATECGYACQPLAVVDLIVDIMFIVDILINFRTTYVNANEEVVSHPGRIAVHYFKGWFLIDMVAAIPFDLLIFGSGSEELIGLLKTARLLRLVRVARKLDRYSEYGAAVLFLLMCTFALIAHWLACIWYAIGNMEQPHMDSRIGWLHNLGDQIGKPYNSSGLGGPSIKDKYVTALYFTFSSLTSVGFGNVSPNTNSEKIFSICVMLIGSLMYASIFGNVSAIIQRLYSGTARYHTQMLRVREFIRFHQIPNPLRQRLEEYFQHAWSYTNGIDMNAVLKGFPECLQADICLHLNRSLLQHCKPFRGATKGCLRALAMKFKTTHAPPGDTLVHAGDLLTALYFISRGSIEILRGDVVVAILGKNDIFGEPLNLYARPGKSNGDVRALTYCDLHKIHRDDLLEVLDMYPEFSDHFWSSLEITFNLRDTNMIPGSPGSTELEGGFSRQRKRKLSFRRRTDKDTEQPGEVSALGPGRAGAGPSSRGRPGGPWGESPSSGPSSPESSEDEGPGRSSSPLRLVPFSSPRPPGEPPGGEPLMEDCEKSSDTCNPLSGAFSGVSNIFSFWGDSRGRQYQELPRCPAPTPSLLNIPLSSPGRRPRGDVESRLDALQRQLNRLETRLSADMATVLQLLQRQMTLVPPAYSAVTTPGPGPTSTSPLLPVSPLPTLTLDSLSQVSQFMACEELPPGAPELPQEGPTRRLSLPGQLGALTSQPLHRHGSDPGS", "assay": "primary screen, population patch clamp on CHO cells stably expressing hERG; higher = less effect of the substance", "units": {"hERG current change (%, negative = inhibition) at 10uM": "%"}, "values": [{"smiles": "COc1cccc(CNC(=O)CCNC(=O)N2CCn3c2nc2ccccc23)c1", "hERG current change (%, negative = inhibition) at 10uM": -3.38}, {"smiles": "COc1ccc([C@@H]2C[C@@H](c3ccccc3)Oc3c(C)ccc(C(C)C)c32)cc1", "hERG current change (%, negative = inhibition) at 10uM": 13.3}, {"smiles": "C/C=C/c1ccc(OCCCNCC(C)O)c(OC)c1", "note": "(stereo not drawn)", "hERG current change (%, negative = inhibition) at 10uM": -29.2}, {"smiles": "CSCCC(NC(=O)COc1ccccc1)C(=O)N(C)Cc1ccc(Cl)cc1Cl", "note": "(stereo not drawn)", "hERG current change (%, negative = inhibition) at 10uM": -24.5}, {"smiles": "COC(=O)CNC(=O)C12CC3CC(C1)CC(c1ccc(C)cc1)(C3)C2", "hERG current change (%, negative = inhibition) at 10uM": 12.9}, {"smiles": "COc1ccc(NC(=S)NCc2ccc(F)cc2)c(OC)c1", "hERG current change (%, negative = inhibition) at 10uM": 1.54}, {"smiles": "O=C(NCC1CCN(Cc2cccc(Cl)c2)CC1)Nc1ccc(Cl)cc1", "hERG current change (%, negative = inhibition) at 10uM": -76.2}, {"smiles": "CCOC(=O)C1=C(C)NC(=O)NC1c1ccc(OC(=O)c2ccco2)cc1", "note": "(stereo not drawn)", "hERG current change (%, negative = inhibition) at 10uM": -2.08}, {"smiles": "COc1cc(CC(=O)OCC(=O)c2ccc3c(c2)OCCO3)cc(OC)c1OC", "hERG current change (%, negative = inhibition) at 10uM": -58.6}, {"smiles": "CN(C)c1nc(-c2ccccc2)nc(-c2ccc(Cl)cc2)c1C#N", "hERG current change (%, negative = inhibition) at 10uM": 8.49}, {"smiles": "COc1ccc(CNCCc2c[nH]c3ccccc23)cc1OC.O=C(O)C(=O)O", "hERG current change (%, negative = inhibition) at 10uM": -28}, {"smiles": "Cc1ccc(-c2nn3c(C)nnc3s2)cc1NC(=O)c1ccco1", "hERG current change (%, negative = inhibition) at 10uM": -11.7}, {"smiles": "NS(=O)(=O)c1ccc(CCNC(=O)CCc2nc3sc4c(c3c(=O)[nH]2)CCCC4)cc1", "hERG current change (%, negative = inhibition) at 10uM": 17.6}, {"smiles": "CCOc1cc(N2CCOCC2)c(OCC)cc1NC(=O)c1oc2ccccc2c1C", "hERG current change (%, negative = inhibition) at 10uM": 18.6}, {"smiles": "O=C(c1ccc(Cl)s1)N1CCCC(N2CCN(c3ccc(F)cc3)CC2)C1", "note": "(stereo not drawn)", "hERG current change (%, negative = inhibition) at 10uM": -70.1}, {"smiles": "COc1cc(NC(=O)Nc2ccccc2OC)c(OC)cc1NC(=O)CN1CCCCC1", "hERG current change (%, negative = inhibition) at 10uM": 1.04}, {"smiles": "COc1ccc(NS(=O)(=O)c2cccc(Cl)c2)cc1S(=O)(=O)N1CCCCC1", "hERG current change (%, negative = inhibition) at 10uM": 7.81}, {"smiles": "O=C(CC12CC3CC(CC(C3)C1)C2)Nc1cccc2ncccc12", "hERG current change (%, negative = inhibition) at 10uM": -23}, {"smiles": "Cl.c1ccc2c(c1)N1CCN=C1N2CCN1CCCCC1", "hERG current change (%, negative = inhibition) at 10uM": -15.3}, {"smiles": "CC(C)C(=O)NNC(=O)c1c(O)c2ccccc2[nH]c1=O", "hERG current change (%, negative = inhibition) at 10uM": 10.3}, {"smiles": "COC(/C=C/Nc1ccc(Br)cc1)=C(C#N)C#N", "hERG current change (%, negative = inhibition) at 10uM": -39.3}, {"smiles": "CCN(CC)CCNc1nc(SC)nc2sc3c(c12)CCN(C)C3", "hERG current change (%, negative = inhibition) at 10uM": -6.12}, {"smiles": "O=C(Nc1cccc(Cl)c1)N(CCN1CCOCC1)Cc1cccc(Cl)c1", "hERG current change (%, negative = inhibition) at 10uM": -22.1}, {"smiles": "O=C(Nc1cc(Cl)ccc1-n1cncn1)c1ccc([N+](=O)[O-])s1", "hERG current change (%, negative = inhibition) at 10uM": -27.9}, {"smiles": "CCN(/C=N/c1sc2c(c1C#N)CCCCC2)CC", "hERG current change (%, negative = inhibition) at 10uM": 5.56}, {"smiles": "O=C(NCCOc1ccccc1)c1ccccc1SCC(=O)N1CCCC1", "hERG current change (%, negative = inhibition) at 10uM": 14.9}, {"smiles": "COCCNC(=O)c1cc2nc(-c3ccccc3)cc(C)n2n1", "hERG current change (%, negative = inhibition) at 10uM": 7.82}, {"smiles": "CC1Cc2nc(SCC(=O)Nc3nccs3)n(Cc3ccccc3)c(=O)c2S1", "note": "(stereo not drawn)", "hERG current change (%, negative = inhibition) at 10uM": 2.84}, {"smiles": "CCCn1cc(CN2CCC(Cc3ccccc3)(C(=O)OCC)CC2)c(C)n1", "hERG current change (%, negative = inhibition) at 10uM": -60.4}, {"smiles": "Cc1ccc(CN2C3=NC(=O)CN3c3ccccc32)cc1", "hERG current change (%, negative = inhibition) at 10uM": -5.41}, {"smiles": "CCS(=O)(=O)CCSC(=N)N.Cl", "hERG current change (%, negative = inhibition) at 10uM": -53.3}, {"smiles": "COc1ccccc1Nc1nc(N)nc(CN(C)C2CCCCC2)n1", "hERG current change (%, negative = inhibition) at 10uM": -35.8}, {"smiles": "CCCn1c(=O)[nH]c(=O)c2c1nc(-c1ccc(C#N)cc1)n2CCOC", "hERG current change (%, negative = inhibition) at 10uM": -2.78}, {"smiles": "COc1ccc(N2CCN(C(=O)c3ccc(CS(=O)Cc4ccc(Cl)cc4)o3)CC2)cc1", "note": "(stereo not drawn)", "hERG current change (%, negative = inhibition) at 10uM": -50.1}, {"smiles": "COc1ccc(C(C)=O)cc1CN1CC=C(c2ccccc2)CC1", "hERG current change (%, negative = inhibition) at 10uM": -17}, {"smiles": "COc1cccc(NC(=O)CN(C)C(=O)CCCNC(=O)c2ccc(Cl)cc2)c1", "hERG current change (%, negative = inhibition) at 10uM": -46.5}, {"smiles": "CC(=O)Nc1ccc2nc(-c3ccco3)[nH]c2c1", "hERG current change (%, negative = inhibition) at 10uM": 7.99}, {"smiles": "N#CC1=C(N)OC2=C(C(=O)CC(c3ccco3)C2)C1c1ccc(OCc2c(F)cccc2Cl)cc1", "note": "(stereo not drawn)", "hERG current change (%, negative = inhibition) at 10uM": -1.84}, {"smiles": "Cc1[nH]c2ccccc2c1CN1CCN(c2ccccn2)CC1", "hERG current change (%, negative = inhibition) at 10uM": -52.7}, {"smiles": "O=C1OC(CC(=O)N(Cc2nnc(-c3ccc(Cl)cc3)o2)C2CC2)c2ccccc21", "note": "(stereo not drawn)", "hERG current change (%, negative = inhibition) at 10uM": -67.8}, {"smiles": "Cc1cccc(Cn2c(SCC(=O)Nc3ccccc3)nc3c2c(=O)[nH]c(=O)n3C)c1", "hERG current change (%, negative = inhibition) at 10uM": -30.2}, {"smiles": "CC(Oc1ccccc1)C(=O)NC1C(=O)N2C1SC(C)(C)C2C(=O)[O-].[K+]", "note": "(stereo not drawn)", "hERG current change (%, negative = inhibition) at 10uM": 35.9}, {"smiles": "CC(C)CN1CCC(=O)N([C@H](CO)c2ccccc2)CC1", "hERG current change (%, negative = inhibition) at 10uM": 9.33}, {"smiles": "O=C(Nn1c(-c2ccccc2)nc2ccccc2c1=O)c1ccc([N+](=O)[O-])cc1", "hERG current change (%, negative = inhibition) at 10uM": -15.4}, {"smiles": "Cc1sc2nc(CN3CCOCC3)nc(NCCc3ccccc3)c2c1C", "hERG current change (%, negative = inhibition) at 10uM": -30}, {"smiles": "COc1cc(CN2CCN(Cc3ccc(SC)cc3)CC2)cc(OC)c1O.O=C(O)C(=O)O", "hERG current change (%, negative = inhibition) at 10uM": -67.9}, {"smiles": "CSCCC(=O)NC1CC(C)(C)Cc2c1cnn2-c1ccccc1C", "note": "(stereo not drawn)", "hERG current change (%, negative = inhibition) at 10uM": -10.4}, {"smiles": "COc1ccc(-n2cccc2C=O)cc1", "hERG current change (%, negative = inhibition) at 10uM": 16.7}, {"smiles": "CCOC(=O)N1CCN(C(=O)/C(=C/c2cccc3ccccc23)NC(=O)c2ccc(OC)c(OC)c2)CC1", "hERG current change (%, negative = inhibition) at 10uM": -3.14}, {"smiles": "Cc1nc(SC2CC(=O)N(c3ccccc3)C2=O)nc2c1CCCC2", "note": "(stereo not drawn)", "hERG current change (%, negative = inhibition) at 10uM": -3.22}, {"smiles": "CCC1CCCN1Cn1cnc2c([nH]c3ccc(OC)cc32)c1=O", "note": "(stereo not drawn)", "hERG current change (%, negative = inhibition) at 10uM": -62.6}, {"smiles": "COc1ccc(-n2nc3c(N4CCC(C(=O)N5CCC(C)CC5)CC4)nnc(C)c3c2C)cc1", "hERG current change (%, negative = inhibition) at 10uM": -46.3}, {"smiles": "CCCC[C@@H](CNC)NC[C@H](Cc1ccc(O)cc1)NCCc1ccc(OCC)cc1", "hERG current change (%, negative = inhibition) at 10uM": -53.7}, {"smiles": "CN(C)CCCN(C(=O)c1ccc(S(=O)(=O)N2CCCCCC2)cc1)c1nc2ccc(Br)cc2s1.Cl", "hERG current change (%, negative = inhibition) at 10uM": -22}, {"smiles": "O=C(NCC1CCCO1)C(c1ccc(F)cc1)N(Cc1ccc(F)cc1)C(=O)Cn1nnc(-c2cccs2)n1", "note": "(stereo not drawn)", "hERG current change (%, negative = inhibition) at 10uM": -10.9}, {"smiles": "CSc1ccccc1OCc1cc(C(=O)N2CCCC(C)C2)no1", "note": "(stereo not drawn)", "hERG current change (%, negative = inhibition) at 10uM": -0.622}, {"smiles": "O=C(O)C(=O)O.O=[N+]([O-])c1cccc(CN2CCN(Cc3ccc(Cl)cc3)CC2)c1", "hERG current change (%, negative = inhibition) at 10uM": -70.8}, {"smiles": "CCOC(=O)N1CCN(C(=O)/C(=C/c2ccccc2OC)NC(=O)c2ccccc2)CC1", "hERG current change (%, negative = inhibition) at 10uM": -37.9}, {"smiles": "Cc1ccc2c(C(=O)CN3CCCC(C)C3)c(C)[nH]c2c1", "note": "(stereo not drawn)", "hERG current change (%, negative = inhibition) at 10uM": -14.8}, {"smiles": "CCCCC1(C(=O)OCC)NC(c2ccc(O)cc2)C2C(=O)N(c3ccccc3)C(=O)C21", "note": "(stereo not drawn)", "hERG current change (%, negative = inhibition) at 10uM": -3.73}, {"smiles": "CC(C)CN(C(=O)c1ccc([N+](=O)[O-])s1)c1c(N)n(Cc2ccccc2)c(=O)[nH]c1=O", "hERG current change (%, negative = inhibition) at 10uM": 10.3}, {"smiles": "Cc1oc2ccc(O)c(CN(C)C)c2c1C(=O)c1ccccc1", "hERG current change (%, negative = inhibition) at 10uM": -42.4}, {"smiles": "Cc1ccc(/C=C/C(=O)OCC(=O)NC(=O)NCc2ccco2)cc1", "hERG current change (%, negative = inhibition) at 10uM": 18.7}, {"smiles": "Cc1ccc(S(=O)(=O)NCC(=O)N(CC(=O)NCc2ccco2)Cc2ccc(F)cc2)cc1", "hERG current change (%, negative = inhibition) at 10uM": 5.19}, {"smiles": "O=C(O)C(Cc1c[nH]c2ccccc12)N1CCS(=O)(=O)CC1", "note": "(stereo not drawn)", "hERG current change (%, negative = inhibition) at 10uM": 16.3}, {"smiles": "Br.O=C(CN1C2=NCCCN2c2ccccc21)c1ccc([N+](=O)[O-])cc1", "hERG current change (%, negative = inhibition) at 10uM": -75.1}]}]}
